According to PubChem BioAssay (NCATS):
Records with an inconclusive call do not appear. Unmarked numbers belong to inactive results. Active and inactive are the calls of the source. The call rests on the fitted dose curve; in most records, active means well fitted inhibition curve with a large enough effect; inconclusive means small, poorly fitted or top-dose-only effect; inactive means no such curve, though single readings can be large or run the other way.

assay: BET inhibitor-based combinations targeting novel dependencies in MECOM-rearranged (r) AML: MV-4-11 cell line (AID 2202233); conditions: MV-4-11 AML viability, CellTiter-Glo luminescence, 48 h; series mostly up to 46 µM; viability, % of control: at the top concentration; further: nearly all actives have a fitted effect of over 45% in size
From the text: Ecotropic viral insertion site 1 (EVI1) is located on chromosome 3q26.2 as part of the MECOM (MDS and EVI1 complex) locus. Under normal hematopoiesis, EVI1 is a regulator of hematopoietic stem cell maintenance and self-renewal and EVI1 levels decrease as the cells differentiate. In approximately 5-10% of de novo acute myeloid leukemia (AML) EVI1 is aberrantly expressed, including Chromosomal inv(3)(q21;q26.2) or t(3;3)(q21;q26.2) alterations (MECOM-r) that account for about 50% of AML with EVI1 overexpression 31. AMLs with high levels of EVI1 have a poor prognosis and an overall survival time averaging between 10-14 months. EVI1 overexpression confers resistance in leukemia cells, highlighting the need to develop new targeted therapies for EVI1 overexpressing AMLs. Here, we performed an unbiased chemical drug screening by evaluating the single agent activity of a collection of 2,480 oncology-focused, approved and investigational drugs (NCATS Mechanism Interrogation Plates, MIPE v5.0) against a panel of seven AML cell lines. These included four MECOM-r cell-lines (AML-191, AML-194, UCSD-AML1 and HNT-34) and three non-MECOM-r AMLs (MV4-11, OCI-AML3 and SET-2). Exploiting the mechanistic redundancy built in the library, we identified target-level sensitivities in MECOM-r AML cells and relative activity as compared to other AML subtypes.
A collection of 2480 mechanistically annotated dugs (MIPE v5.0) was used to screen four 3q26.2 rearranged AML cell lines and three non-3q26.2 rearranged AML cell lines. This library purposely exploits redundancy by including multiple inhibitors of key onco-targets, while simultaneously encompassing mechanistic diversity, targeting more than 800 distinct mechanisms of action. Briefly, cells were seeded in 5 uL of growth media using a Multidrop Combi dispenser into 1536 well white polystyrene tissue culture treated plates (Corning) at a density of 500cells/well. For each cell-line, for each of the 2480 drugs in MIPE v5.0 library, an 11-point dose curve was generated via a 1536 pin-tool. Plates were incubated for 48 hr at standard incubator conditions, covered by a stainless steel gasketed lid to prevent evaporation. Cell viability was determined by luminescence based, Cell Titer Glo assay (Promega). In detail, 3 uL of Cell Titer Glo were added to each well and plates were incubated at room temperature for 15 min with a stainless-steel lid in place. Luminescence readings were taken using a Viewlux (PerkinElmer) with a 2 s exposure time per plate. Compound dose-response curves were normalized to DMSO and empty well controls on each plate. Quantitative drug activity data from dose-response curves was determined utilizing area Under the Curve (AUC) and Z-transformed AUC (Z-AUC, a mean-centering transformation applied to each individual cell-line screened).
Potency means the concentration at half of the fitted maximal effect.

Q: For Cc1ccc(C(=O)N(CCCN)[C@@H](c2nc3cc(Cl)ccc3c(=O)n2Cc2ccccc2)C(C)C)cc1, which Potency is on record?
A: Its Potency is 0.0417 µM (active).

Q: Which “viability, % of control” value does the source give for C[C@]12CCC3=C4CCC(=O)C=C4CC[C@H]3[C@@H]1CC[C@@]2(O)CC#N here?
A: Its value is 106%.

Q: With CC(C)(O)c1coc(S(=O)(=O)NC(=O)Nc2c3c(cc4c2CCC4)CCC3)c1 as the molecule, how does the “viability, % of control” value read?
A: The value was 92%.

Q: With C=CC[N+]1([C@H]2C[C@H]3[C@@H]4CC[C@H]5C[C@H](O)[C@@H](N6CCOCC6)C[C@]5(C)[C@H]4CC[C@]3(C)[C@H]2OC(C)=O)CCCC1 as the molecule, how does the “viability, % of control” value read?
A: The value was 112%.

Q: For CC(C)(C)C(=O)OCOP(=O)(COCCn1cnc2c(N)ncnc21)OCOC(=O)C(C)(C)C, which Potency is on record?
A: The Potency was 0.209 µM (active).

Q: For CSC[C@H]1CN(Cc2c[nH]c3c(N)ncnc23)C[C@@H]1O, which “viability, % of control” value is on record?
A: The value was 82.2%.

Q: For CC(C)n1cc(-c2ccc3c(c2)N(C)CC3)c2c(NS(=O)(=O)c3ccn(C)n3)ccnc21, which “viability, % of control” value is on record?
A: The value was 105%.

Q: For Cc1cc(C(=O)Nc2cc(Nc3ccc4c(/C=C/c5ccccn5)n[nH]c4c3)ccc2F)n(C)n1, which Potency is on record?
A: The Potency was 16.6 µM (active).

Q: Which “viability, % of control” value does the source give for CC[C@H](CC[C@@H](C)[C@H]1CC[C@H]2[C@@H]3CC=C4C[C@@H](O)CC[C@]4(C)[C@H]3CC[C@]12C)C(C)C here?
A: Its value is 99.9%.

Q: With C[C@@H]1COCCN1c1cc(-c2ccnn2C)c2ccnc(-c3ccn[nH]3)c2n1 as the molecule, how does the Potency read?
A: The Potency was 0.118 µM (active).

Q: Which Potency does the source give for Cc1ncc(NC(=O)c2cccc(C(F)(F)F)c2)cc1-c1cnc(OC2CCOCC2)c(N2CCOCC2)c1 here?
A: Its Potency is 16.6 µM (active).

Q: With N#CCC1(n2cc(-c3ncnc4[nH]ccc34)cn2)CN(C2CCN(C(=O)c3ccnc(C(F)(F)F)c3F)CC2)C1 as the molecule, how does the Potency read?
A: Its Potency is 16.6 µM (active).

Q: Which Potency does the source give for CN(C)Cc1ccc(S(=O)(=O)n2ccc(/C=C/C(=O)NO)c2)cc1 here?
A: Its Potency is 2.35 µM (active).

Q: With CN[C@@H]1[C@@H](O)[C@@H](O[C@@H]2[C@@H](O)[C@H](O[C@H]3O[C@H](CN)[C@@H](O)[C@H](O)[C@H]3O)[C@@H](N)C[C@H]2NC(=O)C(O)CN)OC[C@]1(C)O (stereo not given in full) as the molecule, how does the “viability, % of control” value read?
A: Its value is 159%.

Q: With CC(C)(NS(=O)(=O)c1ccc2c(Cl)cnc(N=C(N)N)c2c1)C(=O)O as the molecule, how does the “viability, % of control” value read?
A: Its value is 148%.

Q: For OCCNC1CCCc2c1[nH]c1ccc(-c3ccccc3)cc21 (stereo not given), which Potency is on record?
A: The Potency was 11.8 µM (active).

Q: With OC1CCC(Oc2cccc3cnc(Nc4ccc5nc[nH]c5c4)nc23)CC1 (stereo not given) as the molecule, how does the Potency read?
A: The Potency was 0.0525 µM (active).

Q: For Nc1ncc(C(=O)NC2CN(C(=O)C3CC3)C2)c2ccc(-c3cccc(F)c3)nc12, which Potency is on record?
A: The Potency was 10.5 µM (active).

Q: For COc1cc(Nc2ncc(F)c(Nc3ccc4c(n3)N(COP(=O)(O)O)C(=O)C(C)(C)O4)n2)cc(OC)c1OC, which Potency is on record?
A: The Potency was 0.833 µM (active).

Q: With C=CC(=O)Nc1cccc(Nc2nc(Nc3ccc(N4CCN(C(C)=O)CC4)cc3OC)ncc2C(F)(F)F)c1 as the molecule, how does the Potency read?
A: Its Potency is 2.95 µM (active).

Q: For CO[C@H]1C[C@@H]2CC[C@@H](C)[C@@](O)(O2)C(=O)C(=O)N2CCCC[C@H]2C(=O)O[C@H]([C@H](C)C[C@@H]2CC[C@@H](OCCO)[C@H](OC)C2)CC(=O)[C@H](C)/C=C(/C)[C@@H](O)[C@@H](OC)C(=O)[C@H](C)C[C@H](C)/C=C\C=CC=C1C, which Potency is on record?
A: Its Potency is 13.2 µM (active).

Q: Which Potency does the source give for Cc1ccc(C(=O)Nc2ccc(CN3CCN(C)CC3)c(C(F)(F)F)c2)cc1C#Cc1cnc2[nH]ncc2c1 here?
A: The Potency was 0.0023 µM (active).

Q: With CN(CCO)C1CCN(c2ccc(Nc3ncc4c5ccnc(F)c5n(C5CCCC5)c4n3)nc2)CC1 as the molecule, how does the Potency read?
A: Its Potency is 0.129 µM (active).

Q: For C=CC(=O)N1CCC(C2CCNc3c(C(N)=O)c(-c4ccc(Oc5ccccc5)cc4)nn32)CC1 (stereo not given), which Potency is on record?
A: The Potency was 10.5 µM (active).

Q: Which Potency does the source give for O=C1S/C(=C\c2ccc(OCc3cccc(B(O)O)c3)cc2)C(=O)N1Cc1ccc(F)cc1 here?
A: Its Potency is 18.6 µM (active).

Q: Which Potency does the source give for COc1cc(NS(C)(=O)=O)ccc1Nc1c2ccccc2nc2ccccc12 here?
A: Its Potency is 0.0661 µM (active).

Q: With NC(CO)(CO)CCc1ccc(Sc2cccc(OCc3ccccc3)c2)cc1Cl as the molecule, how does the Potency read?
A: The Potency was 10.5 µM (active).

Q: Which “viability, % of control” value does the source give for Cc1nc2cccc(N)c2c(=O)n1C1CCC(=O)NC1=O (stereo not given) here?
A: Its value is 130%.

Q: With COc1cccc(Nc2ncnn3ccc(CN4CC[C@@H](N)[C@H](O)C4)c23)c1 as the molecule, how does the Potency read?
A: Its Potency is 0.296 µM (active).

Q: For Nc1ncn([C@H]2C[C@H](O)[C@@H](CO)O2)c(=O)n1, which Potency is on record?
A: Its Potency is 0.332 µM (active).

Q: Which “viability, % of control” value does the source give for CN1C(C(=O)Nc2ccccn2)=C(O)c2sccc2S1(=O)=O here?
A: Its value is 124%.

Q: With C[N+](C)(C)CC(=O)O as the molecule, how does the “viability, % of control” value read?
A: The value was 129%.

Q: With C=C1C[C@H]2C=Nc3cc(OCCCOc4cc5c(cc4OC)C(=O)N4CC(=C)C[C@H]4C=N5)c(OC)cc3C(=O)N2C1 as the molecule, how does the “viability, % of control” value read?
A: The value was 9.3%.

Q: With CN(C)Cc1cccc(N=C(c2ccccc2)c2c(O)[nH]c3cc(C(N)=O)ccc23)c1 as the molecule, how does the Potency read?
A: The Potency was 0.662 µM (active).

Q: With C[C@H]1[C@@H](OC(=O)CCC(=O)O)O[C@@H]2O[C@@]3(C)CC[C@@H]4[C@H](C)CC[C@@H]1[C@@]24OO3 as the molecule, how does the Potency read?
A: Its Potency is 1.66 µM (active).

Q: For CC1(C)O[C@@H]2C[C@H]3[C@@H]4C[C@H](F)C5=CC(=O)C=C[C@]5(C)[C@H]4[C@@H](O)C[C@]3(C)[C@]2(C(=O)CO)O1, which “viability, % of control” value is on record?
A: The value was 149%.

Q: For Cn1c(=O)c2c(ncn2CC2OCCO2)n(C)c1=O, which “viability, % of control” value is on record?
A: The value was 106%.

Q: For CCOC(=O)[C@H](CCc1ccccc1)N[C@H]1CCc2ccccc2N(CC(=O)O)C1=O, which Potency is on record?
A: Its Potency is 7.42 µM (active).

Q: With Cc1c(NC(=O)OCC2COCCN2)cn2ncnc(Nc3ccc4c(cnn4Cc4cccc(F)c4)c3)c12 (stereo not given) as the molecule, how does the Potency read?
A: Its Potency is 18.6 µM (active).

Q: With C=C1/C(=C/C=C2\CCCC3(C)[C@@H]([C@H](C)/C=C/C=C/C(O)(CC)CC)CC[C@@H]23)C[C@@H](O)C[C@@H]1O (stereo not given in full) as the molecule, how does the Potency read?
A: The Potency was 5.25 µM (active).
